The values below come from PubChem BioAssay (NCI).

Among the test systems are T-47D breast; BT-549 breast; MDA-MB-435 melanoma; SW-620 colon; MCF7 breast; HCT-116 colon; HCC-2998 colon; KM12 colon; MDA-MB-468 breast.
Assay in all cases: NCI-60 one-dose screen, 48 h (100 = growth as untreated, 0 = no growth, -100 = all killed)

Compounds without any hit were thinned out: in the full panel of roughly 83,000, 20% have a hit.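 Compound tested at a single concentration for 48 hours in 96-well plates; a percent growth value below 10 was scored as active.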 Values without a mark were called inactive. Activity calls are given as the source filed them.

With `CC/C(=C(\c1ccc(O)cc1)c1ccc(OCCN(C)C(=O)CCOCCNC(=O)c2ccc3c(c2)CN([C@@H]2CCC(=O)NC2=O)C3=O)cc1)c1ccccc1`, the growth is 38.3% with T-47D breast (1 µM); 50.4% with T-47D breast (10 µM); 9.93% (active) with BT-549 breast (1 µM); 39.3% in the assay with BT-549 breast (10 µM); 100% in the assay on MDA-MB-435 melanoma (1 µM); 95.4% in the assay with MDA-MB-435 melanoma (10 µM). For the same molecule, the growth was 87% with SW-620 colon (1 µM); 83.6% in the assay on SW-620 colon (10 µM); 27.9% in the assay on MCF7 breast (1 µM); 24% with MCF7 breast (10 µM); 92.7% in the assay with HCT-116 colon (1 µM); 94.8% in the assay on HCT-116 colon (10 µM). Also, the growth in the assay on HCC-2998 colon (1 µM) is 99%; with HCC-2998 colon (10 µM) it was 103%; with KM12 colon (1 µM), 102%; in the assay on KM12 colon (10 µM), 103%; in the assay with MDA-MB-468 breast (1 µM) it was 25.6%; with MDA-MB-468 breast (10 µM), 5.97% (active).

Consider `O=C(N/N=C/c1ccc(B(O)O)s1)c1[nH]c2ccc(Br)cc2c1-c1ccccc1`, for which the growth with T-47D breast (10 µM unless noted) is -77% (active); with BT-549 breast (10 µM unless noted) it was -76.2% (active); with MDA-MB-435 melanoma (10 µM unless noted), -75.1% (active); with SW-620 colon (10 µM unless noted) it was -74% (active); with MCF7 breast (10 µM unless noted) it was -67.1% (active); in the assay on HCT-116 colon (10 µM unless noted) it was -62.9% (active). The growth in the assay with HCC-2998 colon (10 µM unless noted) was -97.7% (active); in the assay with KM12 colon (10 µM unless noted), -36.5% (active).

Turning to `Cc1ccc(-c2cc(C(=O)N=Nc3c(O)[nH]c4ccc(F)cc34)c3ccccc3n2)cc1`, the growth in the assay on T-47D breast (10 µM unless noted) is 39.9%; in the assay on BT-549 breast (10 µM unless noted), 39.1%; with MDA-MB-435 melanoma (10 µM unless noted), 61%; in the assay on SW-620 colon (10 µM unless noted) it was 19.4%; in the assay with MCF7 breast (10 µM unless noted), 18%; in the assay with HCT-116 colon (10 µM unless noted), 21%. Besides, the growth was 35.9% with HCC-2998 colon (10 µM unless noted) and 51.2% in the assay with KM12 colon (10 µM unless noted).

On to `COc1ccc2ccccc2c1/C=C1\SC(=Nc2ccc(O)cc2)NC1=O`, for which the growth was 36.4% with T-47D breast (10 µM unless noted); -22.6% (active) in the assay with BT-549 breast (10 µM unless noted); 10.9% in the assay on MDA-MB-435 melanoma (10 µM unless noted); 35.4% in the assay on SW-620 colon (10 µM unless noted); 9.63% (active) with MCF7 breast (10 µM unless noted); 2.32% (active) in the assay on HCT-116 colon (10 µM unless noted). Also, the values for the growth with HCC-2998 colon (10 µM unless noted) and in the assay on KM12 colon (10 µM unless noted) were -0.301% (active) and 17.3%, respectively.

Turning to `CC/C(=C(\c1ccc(O)cc1)c1ccc(OCCNC)cc1)c1ccccc1`, the growth in the assay on T-47D breast (1 µM) is 59.6%; in the assay on T-47D breast (10 µM), 44.8%; in the assay on BT-549 breast (1 µM), 91.4%; with BT-549 breast (10 µM), 74.4%; with MDA-MB-435 melanoma (1 µM), 104%; in the assay with MDA-MB-435 melanoma (10 µM), 74.5%. For the same molecule, the growth is 107% with SW-620 colon (1 µM); 89.9% in the assay with SW-620 colon (10 µM); 24.9% in the assay on MCF7 breast (1 µM); 25.8% in the assay on MCF7 breast (10 µM); 93.2% in the assay with HCT-116 colon (1 µM); 62.4% with HCT-116 colon (10 µM). Also, the growth is 106% in the assay with HCC-2998 colon (1 µM); 56.7% in the assay with HCC-2998 colon (10 µM); 101% with KM12 colon (1 µM); 65.9% in the assay with KM12 colon (10 µM); 95.6% in the assay on MDA-MB-468 breast (1 µM); 72.4% in the assay on MDA-MB-468 breast (10 µM).

With `Cc1ccc(C(=O)C[n+]2cccc3c4ccccc4ccc32)cc1`, the growth is 43.8% in the assay with T-47D breast (10 µM unless noted); 20.8% with BT-549 breast (10 µM unless noted); 13.5% in the assay on MDA-MB-435 melanoma (10 µM unless noted); 19.5% in the assay with SW-620 colon (10 µM unless noted); 11.8% in the assay on MCF7 breast (10 µM unless noted); 11.8% in the assay with HCT-116 colon (10 µM unless noted). Also, the growth in the assay on HCC-2998 colon (10 µM unless noted) is 17.4%; in the assay on KM12 colon (10 µM unless noted), 25.7%.

Take `NS(=O)(=O)c1ccc(Nc2nc(SCC(=O)c3ccc(F)cc3)nc3ccccc23)cc1`: the growth with T-47D breast (10 µM unless noted) was 19.5%; in the assay with BT-549 breast (10 µM unless noted) it was 44.2%; in the assay with MDA-MB-435 melanoma (10 µM unless noted), 0.411% (active); in the assay with SW-620 colon (10 µM unless noted), 50.5%; in the assay with MCF7 breast (10 µM unless noted) it was 19.1%; with HCT-116 colon (10 µM unless noted) it was 39%. The values for the growth with HCC-2998 colon (10 µM unless noted) and with KM12 colon (10 µM unless noted) were 47.5% and 19.4%, respectively.

`CC1CCc2c(sc3nc(SCC(=O)c4cccc(Br)c4)n(-c4ccccc4)c(=O)c23)C1` (configuration not stated): the growth with T-47D breast (10 µM unless noted) was 15.9%; in the assay with BT-549 breast (10 µM unless noted) it was 78.5%; in the assay with MDA-MB-435 melanoma (10 µM unless noted) it was 29.5%; in the assay with SW-620 colon (10 µM unless noted), 28.5%; in the assay on MCF7 breast (10 µM unless noted), 56.9%; in the assay with HCT-116 colon (10 µM unless noted), 2.87% (active). Further, the figures for the growth with HCC-2998 colon (10 µM unless noted) and in the assay on KM12 colon (10 µM unless noted) were 60.6% and 89.6%, respectively.

As to `O=C1NC(=NC23CC4CC(CC(C4)C2)C3)N/C1=C\c1ccc2ncccc2c1`, the growth with T-47D breast (10 µM unless noted) is 22.5%; with BT-549 breast (10 µM unless noted), 16.2%; in the assay on MDA-MB-435 melanoma (10 µM unless noted), -22.6% (active); in the assay on SW-620 colon (10 µM unless noted), 1.21% (active); in the assay with MCF7 breast (10 µM unless noted) it was -11.4% (active); with HCT-116 colon (10 µM unless noted), 3.24% (active). Moreover, the growth in the assay on HCC-2998 colon (10 µM unless noted) is 22.7%; with KM12 colon (10 µM unless noted) it was 24.3%; with MDA-MB-468 breast (10 µM unless noted) it was 19.4%.

As for `Cc1ccccc1Nc1nnc(-c2c[nH]c3ccccc23)o1`, the growth with T-47D breast (10 µM unless noted) was 39.7%; with BT-549 breast (10 µM unless noted) it was 17.7%; in the assay on MDA-MB-435 melanoma (10 µM unless noted), -47.2% (active); in the assay with SW-620 colon (10 µM unless noted), 19.6%; with MCF7 breast (10 µM unless noted) it was 21.8%; with HCT-116 colon (10 µM unless noted), 19.3%. Further, the results for the growth in the assay with HCC-2998 colon (10 µM unless noted) and in the assay with KM12 colon (10 µM unless noted) were 11.3% and 25%, respectively.

Turning to `Cn1cc(-c2cc(N)n3nc(-c4c[nH]c5ccc(F)cc45)cc3n2)c2cccnc21`, the growth in the assay on T-47D breast (10 µM unless noted) was -59.7% (active); in the assay on BT-549 breast (10 µM unless noted), -73.6% (active); with MDA-MB-435 melanoma (10 µM unless noted) it was -76.6% (active); in the assay with SW-620 colon (10 µM unless noted), -66.4% (active); in the assay with MCF7 breast (10 µM unless noted) it was -53.8% (active); in the assay on HCT-116 colon (10 µM unless noted) it was -91.4% (active). Further, the figures for the growth with HCC-2998 colon (10 µM unless noted) and in the assay with KM12 colon (10 µM unless noted) were -100% (active) and -66% (active), respectively.

On to `Cc1ccc(C(=O)Nc2cccc(C(=O)NC(=S)Nc3ccc(S(N)(=O)=O)cc3)c2)cc1`, for which the growth was 47.6% in the assay on T-47D breast (10 µM unless noted); 51.4% in the assay with BT-549 breast (10 µM unless noted); 72.5% in the assay with MDA-MB-435 melanoma (10 µM unless noted); 116% with SW-620 colon (10 µM unless noted); 57.2% with MCF7 breast (10 µM unless noted); 71.6% in the assay on HCT-116 colon (10 µM unless noted). Also, the growth in the assay on HCC-2998 colon (10 µM unless noted) was 95.8%; in the assay with KM12 colon (10 µM unless noted), 76.9%; with MDA-MB-468 breast (10 µM unless noted), 58.7%.

For `CC(=O)c1c2c(c3ccc4c5ccccc5ccc4n13)C(=O)c1ccccc1C2=O`, the growth in the assay on T-47D breast (10 µM unless noted) is 92.5%; in the assay with BT-549 breast (10 µM unless noted) it was 113%; with MDA-MB-435 melanoma (10 µM unless noted), 98.3%; in the assay with SW-620 colon (10 µM unless noted), 107%; in the assay with MCF7 breast (10 µM unless noted) it was 58%; in the assay on HCT-116 colon (10 µM unless noted) it was 102%. Moreover, the growth is 94.3% with HCC-2998 colon (10 µM unless noted), 85.8% with KM12 colon (10 µM unless noted) and 84.2% in the assay with MDA-MB-468 breast (10 µM unless noted).
